Measured values published in PubChem BioAssay.
The source made the active and inactive calls.

Key:
[1] = compounds binding Alexa647 anti-His antibody – biochemical, small-molecule microarray, 635 nm fluorescence, artefact control for SMM control protein annotation, primary screen (AID 1128); conditions: higher = more signal;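 also: score merges feature fluorescence with signal-to-noise for each printed compound spot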
[2] = system: Human papillomavirus type 1a E7 protein (residues 1-88); test: HPV1a E7 small-molecule binders, primary screen, biochemical, small-molecule microarray, residues 1-88, 635 nm (AID 1129); conditions: small-molecule microarray binding, fluorescence 635 nm; higher = more signal
[3] = target: Focal adhesion kinase 1 (Homo sapiens) (UniProt Q05397); test: PTK2 protein binding on printed compound slides – biochemical, small-molecule microarray, 635/667 nm fluorescence, BSA, DTT, primary screen (AID 1130); conditions: 635 nm fluorescence, higher = more signal;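 also: composite of spot emission at 667 nm and signal to noise over triplicate slides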
[4] = system: Fibrinogen (Alexa647-labelled); test: Alexa647-fibrinogen binding to printed small molecules – biochemical, small-molecule microarray, 635/667 nm fluorescence, artefact control for SMM control-protein annotation, profiling panel (AID 1131); conditions: fibrinogen-A647 binding fluorescence, higher = more signal;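 also: z-score merges 667 nm fluorescence with per-spot signal-to-noise over triplicate slides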
[5] = target: Follistatin (Homo sapiens) (UniProt P19883); test: FST protein binding to printed compounds – biochemical, small-molecule microarray, 635/667 nm fluorescence, primary screen (AID 1132); conditions: 635 nm fluorescence, higher = more signal
[6] = target: Fibroblast growth factor 2 (Homo sapiens) (UniProt P09038); test: basic fibroblast growth factor binding to printed compounds – biochemical, small-molecule microarray, 635/667 nm fluorescence, primary screen (AID 1133); conditions: FGF2, fluorescence 635/667, higher = more signal
[7] = JC-1 mitochondrial potential readout, lung cancer cells – cell-based, A549, JC-1 fluorescence, basal, 24 h, 100 nL, profiling panel (AID 1138); conditions: higher = more signal;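 also: A549 lung adenocarcinoma cells under basal conditions with no added stimulus; test concentration not given here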
Lefty1 = Lefty1 protein binding to printed compounds – biochemical, small-molecule microarray, 635/667 nm fluorescence, primary screen (AID 1139); conditions: fluorescence 635/667, higher = more signal
[8] = system: wheat germ agglutinin (Triticum aestivum), Alexa647-labelled; test: Alexa647-WGA lectin binding to printed small molecules – biochemical, small-molecule microarray, 635/667 nm fluorescence, artefact control for SMM control-protein annotation, profiling panel (AID 1140); conditions: WGA-A647 binding, 635 nm fluorescence, higher = more signal;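 also: score merges 667 nm feature emission with signal to noise over triplicate slides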
[9] = target: Luciferin 4-monooxygenase (Photinus pyralis) (UniProt P08659); test: inhibition of purified Photinus pyralis luciferase – biochemical, luminescence, purified enzyme, 2006 set, primary screen (AID 1141); conditions: purified firefly luciferase, SteadyGlo luminescence, 30 min; higher = more signal, called active from +8 up or from −8 down;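 also: cell-free assay with purified firefly luciferase at 100 ng per well in PBS; test concentration not given here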
Sequence of Luciferin 4-monooxygenase (Photinus pyralis) (P08659 whole entry, looked up): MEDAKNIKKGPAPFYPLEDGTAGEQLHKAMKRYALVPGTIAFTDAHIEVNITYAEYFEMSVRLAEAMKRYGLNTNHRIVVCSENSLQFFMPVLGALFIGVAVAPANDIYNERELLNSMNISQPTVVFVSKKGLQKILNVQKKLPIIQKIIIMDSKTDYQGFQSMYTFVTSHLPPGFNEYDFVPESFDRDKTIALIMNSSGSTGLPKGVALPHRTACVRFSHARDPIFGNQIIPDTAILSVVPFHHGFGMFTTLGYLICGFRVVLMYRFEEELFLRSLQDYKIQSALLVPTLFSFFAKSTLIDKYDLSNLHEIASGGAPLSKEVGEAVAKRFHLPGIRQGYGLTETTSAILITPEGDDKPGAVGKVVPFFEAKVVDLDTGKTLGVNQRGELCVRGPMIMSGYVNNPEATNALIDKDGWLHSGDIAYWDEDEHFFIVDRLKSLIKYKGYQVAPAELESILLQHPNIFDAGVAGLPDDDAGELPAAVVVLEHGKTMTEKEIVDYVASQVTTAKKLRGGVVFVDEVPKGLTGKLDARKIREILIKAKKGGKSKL

Sequence of Follistatin (Homo sapiens) (P19883 whole entry, looked up): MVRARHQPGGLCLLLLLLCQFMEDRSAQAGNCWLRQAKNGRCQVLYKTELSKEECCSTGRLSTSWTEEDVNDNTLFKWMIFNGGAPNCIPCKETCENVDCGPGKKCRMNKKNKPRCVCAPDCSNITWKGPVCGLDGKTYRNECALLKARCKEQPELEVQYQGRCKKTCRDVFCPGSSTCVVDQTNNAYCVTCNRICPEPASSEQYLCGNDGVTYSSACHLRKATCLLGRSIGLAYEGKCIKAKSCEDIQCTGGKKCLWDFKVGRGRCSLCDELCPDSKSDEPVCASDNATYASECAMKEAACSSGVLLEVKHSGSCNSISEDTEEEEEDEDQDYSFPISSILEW
Sequence of Fibroblast growth factor 2 (Homo sapiens) (P09038 whole entry, looked up): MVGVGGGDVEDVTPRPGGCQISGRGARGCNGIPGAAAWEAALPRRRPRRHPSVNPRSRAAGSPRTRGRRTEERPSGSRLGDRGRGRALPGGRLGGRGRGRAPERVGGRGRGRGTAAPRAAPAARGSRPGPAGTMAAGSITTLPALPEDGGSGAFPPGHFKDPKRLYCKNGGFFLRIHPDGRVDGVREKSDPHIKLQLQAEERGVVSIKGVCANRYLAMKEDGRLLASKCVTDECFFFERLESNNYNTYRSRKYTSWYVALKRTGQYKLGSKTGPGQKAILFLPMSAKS
Sequence of Focal adhesion kinase 1 (Homo sapiens) (Q05397 whole entry, looked up): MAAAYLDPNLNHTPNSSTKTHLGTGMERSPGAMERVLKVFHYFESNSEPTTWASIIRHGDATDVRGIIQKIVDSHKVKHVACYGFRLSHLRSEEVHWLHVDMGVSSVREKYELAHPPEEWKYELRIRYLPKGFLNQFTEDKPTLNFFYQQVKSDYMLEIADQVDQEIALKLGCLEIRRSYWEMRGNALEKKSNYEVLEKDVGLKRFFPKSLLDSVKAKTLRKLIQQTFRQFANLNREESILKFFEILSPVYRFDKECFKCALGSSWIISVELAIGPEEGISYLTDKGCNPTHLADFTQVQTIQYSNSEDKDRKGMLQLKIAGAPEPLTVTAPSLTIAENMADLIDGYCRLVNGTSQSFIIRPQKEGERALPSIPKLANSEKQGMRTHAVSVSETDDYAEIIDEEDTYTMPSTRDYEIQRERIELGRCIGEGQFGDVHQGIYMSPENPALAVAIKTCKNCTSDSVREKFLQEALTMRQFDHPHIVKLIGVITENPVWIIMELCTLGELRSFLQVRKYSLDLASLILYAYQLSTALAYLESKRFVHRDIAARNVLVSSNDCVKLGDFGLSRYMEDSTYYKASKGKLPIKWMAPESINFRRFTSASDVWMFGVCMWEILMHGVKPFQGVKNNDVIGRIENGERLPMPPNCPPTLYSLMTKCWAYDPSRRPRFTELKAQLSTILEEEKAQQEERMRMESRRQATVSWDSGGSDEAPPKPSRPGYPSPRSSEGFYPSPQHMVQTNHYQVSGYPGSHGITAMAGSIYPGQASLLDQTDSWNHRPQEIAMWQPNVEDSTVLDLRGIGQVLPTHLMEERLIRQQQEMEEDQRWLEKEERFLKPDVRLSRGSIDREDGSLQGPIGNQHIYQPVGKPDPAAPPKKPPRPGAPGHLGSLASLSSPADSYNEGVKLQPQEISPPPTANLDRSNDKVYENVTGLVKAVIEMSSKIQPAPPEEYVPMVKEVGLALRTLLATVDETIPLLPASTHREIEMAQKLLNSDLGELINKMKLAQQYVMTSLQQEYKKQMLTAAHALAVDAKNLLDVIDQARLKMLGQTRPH

Row | SMILES | composite z-score [1] | composite z-score [2] | composite z-score [3] | composite z-score [4] | composite z-score [5] | composite z-score [6] | z-score [7] | composite z-score (Lefty1) | composite z-score [8] | z-score [9]
1 | CO[C@H]1COC(=O)CC=C[C@@H](C)[C@H](OC)COC(=O)CCC[C@@H]1C | 0.165 | -0.289 | -0.735 | -0.511 | 0.776 | 1.15 | -0.738 | 0.945 | -0.173 | 1.09 (inactive)
2 | CO[C@H]1COC(=O)[C@@H](C)COC(=O)[C@@H](OCc2ccccc2)C=C[C@@H]1C | -0.328 | -0.869 | 0.106 | -0.648 | -0.17 | 0.193 | 0.651 | 0.0823 | -1.08 | -0.415 (inactive)
3 | CC(C)=CCCC(C)=CCON=C1C[C@@H](O)[C@@H](O)[C@@H]2[C@@H]3C(=O)N(c4ccc(F)cc4F)C(=O)[C@@H]3CC[C@@H]12 | 0.0658 | -0.167 | 0.121 | 0.89 | 1.04 | 0.393 | -0.913 | 1.27 | 1.06 | 1.03 (inactive)
4 | CC(=O)O[C@H]1C2=CO[C@H](C)[C@H]3[C@H]4C5=C([C@H](O)[C@H]6O[C@H]6C5=O)[C@H](OC4C)[C@@]23C(=O)[C@@H]2O[C@@H]21 (stereo not given in full) | -0.497 | 0.121 | -0.703 | -0.331 | -0.436 | 1.35 | -0.837 | 0.0873 | -0.515 | -0.413 (inactive)
5 | CON=C(C)CCC(=O)OC[C@H]1O[C@H](c2ccccc2)C=C[C@@H]1Oc1ccc(OC)cc1 | 1.25 | -0.623 | -0.0144 | -0.45 | 0.252 | 0.48 | 0.472 | 0.415 | -0.551 | 0.236 (inactive)
6 | C#CCCCON=C1C[C@@H](O)[C@@H](O)[C@@H]2[C@@H]3C(=O)N(C(C)(C)C)C(=O)[C@@H]3CC[C@H]12 | 0.0217 | -0.204 | -0.0811 | 0.589 | -0.861 | -0.127 | -0.049 | -0.912 | 0.903 | 0.541 (inactive)
7 | C[n+]1ccc(-c2ccc(CO)cc2)cc1 | 0.658 | -0.676 | -0.332 | -0.168 | 1.55 | 1.35 | -0.666 | 1.61 | 1.48 | -0.288 (inactive)
8 | CCOC(=O)[C@H](CC(C)C)NC(=O)CCC1CC(OC(=O)NCc2ccc3c(c2)OCO3)CC2(CCCC(COC(=O)NCC3CCCCC3)O2)O1 (stereo not given in full) | 1.18 | 0.939 | -0.217 | -0.195 | 1.18 | 0.928 | 0.0853 | 1.63 | 0.584 | 0.885 (inactive)
9 | CO[C@@H]1COC(=O)[C@H](CCSC)NC(=O)CC=C[C@@H](C)COC(=O)[C@H](C)NC(=O)CC=C[C@H]1C | -0.229 | 0.255 | -0.342 | -0.433 | 0.96 | 1.62 | 0.812 | 1.2 | -0.543 | -1.2 (inactive)
10 | CCOC(=O)NN=C1C[C@@H](O)[C@@H](O)[C@@H]2[C@@H]3C(=O)N(C(C)(C)C)C(=O)[C@@H]3CC[C@H]12 | 0.322 | 0.215 | 0.064 | 0.0959 | 0.903 | 0.647 | 0.233 | 0.279 | -0.0123 | 0.0659 (inactive)
11 | C[C@@H](ON=C1[C@H]2CCn3c(=O)n(-c4ccccc4)c(=O)n3[C@H]2[C@H](O)[C@@H]2O[C@H]12)c1cn([C@@H]2COC[C@H]2O)nn1 | -0.0522 | 0.619 | 0.0584 | 0.544 | 0.414 | 0.433 | -0.339 | 0.691 | 0.0978 | 0.704 (inactive)
12 | C[C@H](ON=C1[C@H]2CCn3c(=O)n(-c4ccccc4)c(=O)n3[C@H]2[C@H](O)[C@@H]2O[C@H]12)c1cn([C@H](CO)Cc2ccccc2)nn1 | -0.692 | 0.588 | 0.273 | 0.985 | 0.3 | 0.646 | -0.717 | 0.572 | 0.742 | -0.0281 (inactive)
13 | CC(C)CON=C1C[C@@H](O)[C@@H](O)[C@@H]2[C@@H]3C(=O)N(C4CCCCC4)C(=O)[C@@H]3CC[C@@H]12 | 0.889 | -0.586 | 0.955 | 0.476 | 0.0116 | -0.309 | -0.572 | 0.225 | 0.556 | 0.0051 (inactive)
14 | COC(=O)C=CCCc1coc(C=CCNC(=O)OC)n1 | 0.803 | -0.259 | 0.256 | 0.247 | 1.15 | 1.04 | -1.15 | 1.37 | 0.0559 | 0.122 (inactive)
15 | O=C1[C@H]2[C@H]3[C@H](O)[C@H](O)CC(=NOCc4ccccc4)[C@@H]3CC[C@H]2C(=O)N1Cc1ccc2c(c1)OCO2 | 0.0116 | 0.316 | 0.928 | 0.866 | 1.23 | 0.319 | -0.368 | 0.268 | 0.261 | 0.729 (inactive)
16 | CC(C)[C@@H](OCc1ccccc1)[C@H](C)C=NOC[C@@H](O)COCc1ccco1 | 1.29 | -0.244 | -0.277 | -1.75 | -1.05 | -1.37 | -0.541 | -0.801 | -1.29 | 0.331 (inactive)
17 | COC(=O)[C@@H]1CC[C@@H](C)[C@H](c2ccc(Br)cc2)N1 | 0.949 | 0.0613 | 0.867 | 0.689 | -0.177 | -0.0826 | 0.864 | -0.0352 | 0.0075 | -0.482 (inactive)
